14 molecules from PubChem BioAssay (EPA / NIEHS) can be followed below.

The AC50 is the midpoint of the concentration-response curve, whichever way the signal moves.

Where “and” joins values, the source holds several entries; their conditions need not be identical. Identical values can stand only once. Some compounds were tested as several samples or in several runs, with calls that do not always agree. Calls of active or inactive are those of the source. Rule for the calls: active = hit-call score of the fitted dose curve at least 0.9, where 1 is the maximum; inactive = score below 0.9.

The target of assay [1] is Paired box protein Pax-6 (Homo sapiens) (UniProt P26367). Kind of assay: ATG_Pax6_CIS: Attagene CIS-FACTORIAL HepG2 Assay for human Paired Box 6 (PAX6) (AID 2282956). Particulars: HepG2 CIS-FACTORIAL PAX6 reporter transcription, RNA readout; actives raise or lower the signal. In outline: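 HepG2 cells transiently transfected with multiplexed cis-promoter reporter units (endogenous TF activity) were dosed for 24 h. Reporter mRNA was quantified by RT-PCR, 6-FAM labeling, HpaI digestion and capillary electrophoresis; bidirectional fitting versus DMSO baseline.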

Assay [2] in a line: ATG_PXRE_CIS: Attagene CIS-FACTORIAL HepG2 Assay for human Pregnane X Receptor Element (PXRE) (AID 2282957). Particulars: HepG2 Attagene CIS-FACTORIAL PXRE reporter, mRNA; actives raise or lower the signal. The essentials: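 Cis-element reporter mRNA in human hepatoma HepG2 cells is measured 24 h post-dosing by RT-PCR, primer-extension labeling and capillary electrophoresis; gain or loss of signal is fitted relative to DMSO.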

The nature of assay [3]: ATG_RORE_CIS: Attagene CIS-FACTORIAL HepG2 Assay for human RAR-related Orphan Receptor Element (RORE) (AID 2282959). Particulars: HepG2 Attagene cis-factorial RORE reporter, mRNA; actives raise or lower the signal. In outline: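 Transient MRTU transfection of human HepG2 liver cells (FuGene 6); 24 h compound exposure; TriZol RNA, oligo(dT) RT, PCR, FAM labeling, HpaI cut, CE fragment analysis. DMSO = negative control/baseline.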

A short description of assay [4]: ATG_Sox_CIS: Attagene CIS-FACTORIAL HepG2 Assay for human SRY-box transcription factor (SOX) (AID 2282960). The conditions noted are these: HepG2 Attagene cis-factorial SOX reporter, mRNA; actives raise or lower the signal. In outline:
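Endogenous factor activity in human liver HepG2 cells carrying transfected cis-regulated reporter units. RNA taken 24 h post-dose, reverse-transcribed, PCR-amplified and sized by capillary electrophoresis. Gain or loss of signal fitted relative to DMSO.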

In assay [5] the target is Transcription factor Sp1 (Homo sapiens) (UniProt P08047). As to the kind of experiment: ATG_Sp1_CIS: Attagene CIS-FACTORIAL HepG2 Assay for human Specificity Protein 1 (Sp1) (AID 2282961). The conditions noted are these: HepG2 Sp1 cis-reporter transcription, actives raise or lower the signal. In outline: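 Transient MRTU-transfected HepG2, 24 h compound exposure. Total RNA → oligo(dT) RT → PCR of reporter → 6-FAM primer extension → HpaI digest → CE. Endpoint fitted both directions vs DMSO.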

Assay [6] is described as follows: ATG_SREBP_CIS: Attagene CIS-FACTORIAL HepG2 Assay for human Sterol Regulatory Element Binding (SREBP) (AID 2282962). The conditions noted are these: HepG2 Attagene cis-factorial SREBP reporter, mRNA; actives raise or lower the signal. The essentials: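 HepG2 cells transiently transfected with multiplexed cis-element reporter units report endogenous transcription factor activity. After 24 h of chemical exposure, reporter mRNA was quantified by RT-PCR, 6-FAM labelling, HpaI digestion and capillary electrophoresis; bidirectional fits used DMSO as baseline.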

For assay [7], the target named is Signal transducer and activator of transcription 3 (Homo sapiens) (UniProt P40763). As to the kind of experiment: ATG_STAT3_CIS: Attagene CIS-FACTORIAL HepG2 Assay for human Signal Transducer and Activator of Transcription 3 (STAT3) (AID 2282963). The conditions noted are these: HepG2, Attagene cis-factorial STAT3 reporter transcription; actives raise or lower the signal. In outline:
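Values derive from bidirectional fits relative to DMSO of reporter mRNA levels, measured by RT-PCR with capillary electrophoresis, in HepG2 cells carrying transiently transfected cis-regulated reporter units and exposed 24 h.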

Assay [8] can be described thus: ATG_TA_CIS: Attagene CIS-FACTORIAL HepG2 Assay for human TA Basal Promoter (AID 2282964). Particulars: HepG2 Attagene CIS-factorial TA basal promoter reporter; actives raise or lower the signal. In outline: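 Read-out: fluorescent reporter-transcript fragments resolved by capillary electrophoresis after RT-PCR and HpaI digestion. Source: HepG2 cells carrying transiently transfected multi-reporter cis constructs, treated 24 h. Endpoint fitted bidirectionally relative to DMSO.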

Assay [9] is described as follows: ATG_TCF_b_cat_CIS: Attagene CIS-FACTORIAL HepG2 Assay for human T-Cell-Factor with beta-catenin (TCF/b-cat) (AID 2282965). The conditions noted are these: HepG2 TCF/beta-catenin cis-reporter transcription, actives raise or lower the signal. In outline:
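HepG2, transient MRTU transfection, cis-element-driven reporters (endogenous TFs). 24 h compound exposure. Readout: reporter mRNA by RT-PCR + 6-FAM primer extension, HpaI digest, capillary electrophoresis. Gain/loss fit vs DMSO baseline.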

A short description of assay [10]: ATG_PPRE_CIS: Attagene CIS-FACTORIAL HepG2 Assay for human Peroxisome Proliferator-activated Response Element (PPRE) (AID 2282958). The conditions noted are these: HepG2 PPRE cis-element reporter, Attagene transcription factor profiling; actives raise or lower the signal. The essentials: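 HepG2, transient MRTU transfection (cis promoter elements, endogenous TFs). 24 h dosing. RNA → oligo(dT) RT → PCR → 6-FAM primer extension → HpaI digest → CE. Bidirectional fit vs DMSO.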

Paired box protein Pax-6 (Homo sapiens), sequence (P26367 whole entry, looked up): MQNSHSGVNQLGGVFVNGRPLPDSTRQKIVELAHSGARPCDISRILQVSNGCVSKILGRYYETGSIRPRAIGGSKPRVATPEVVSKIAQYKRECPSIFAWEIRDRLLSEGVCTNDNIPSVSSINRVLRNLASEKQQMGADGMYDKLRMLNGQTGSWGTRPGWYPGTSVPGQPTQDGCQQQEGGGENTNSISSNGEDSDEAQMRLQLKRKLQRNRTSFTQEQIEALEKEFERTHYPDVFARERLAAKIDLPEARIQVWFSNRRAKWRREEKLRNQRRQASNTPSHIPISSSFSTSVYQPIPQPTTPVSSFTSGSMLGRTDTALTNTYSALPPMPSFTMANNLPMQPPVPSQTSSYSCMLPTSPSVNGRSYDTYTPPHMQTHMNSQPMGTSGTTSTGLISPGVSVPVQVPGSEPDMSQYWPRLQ
Signal transducer and activator of transcription 3 (Homo sapiens), sequence (P40763 whole entry, looked up): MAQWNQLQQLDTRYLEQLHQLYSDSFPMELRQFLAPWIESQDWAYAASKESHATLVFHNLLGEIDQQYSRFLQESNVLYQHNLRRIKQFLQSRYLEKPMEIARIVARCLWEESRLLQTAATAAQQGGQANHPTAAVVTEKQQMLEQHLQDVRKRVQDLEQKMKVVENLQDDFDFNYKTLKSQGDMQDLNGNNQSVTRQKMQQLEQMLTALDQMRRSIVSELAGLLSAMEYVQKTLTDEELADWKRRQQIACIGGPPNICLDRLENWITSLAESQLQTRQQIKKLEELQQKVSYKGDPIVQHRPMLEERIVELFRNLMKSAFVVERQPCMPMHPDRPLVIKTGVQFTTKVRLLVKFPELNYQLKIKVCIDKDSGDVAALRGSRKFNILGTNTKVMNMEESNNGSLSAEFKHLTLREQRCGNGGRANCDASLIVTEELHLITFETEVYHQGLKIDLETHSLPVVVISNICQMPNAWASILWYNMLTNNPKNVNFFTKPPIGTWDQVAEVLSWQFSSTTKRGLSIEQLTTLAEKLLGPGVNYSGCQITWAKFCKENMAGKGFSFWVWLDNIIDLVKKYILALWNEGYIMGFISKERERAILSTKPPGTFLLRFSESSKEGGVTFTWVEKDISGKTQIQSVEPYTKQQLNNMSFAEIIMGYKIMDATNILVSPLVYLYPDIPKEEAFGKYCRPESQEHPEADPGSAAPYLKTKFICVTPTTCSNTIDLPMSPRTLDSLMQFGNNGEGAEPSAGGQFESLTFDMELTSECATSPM
Transcription factor Sp1 (Homo sapiens), sequence (P08047 whole entry, looked up): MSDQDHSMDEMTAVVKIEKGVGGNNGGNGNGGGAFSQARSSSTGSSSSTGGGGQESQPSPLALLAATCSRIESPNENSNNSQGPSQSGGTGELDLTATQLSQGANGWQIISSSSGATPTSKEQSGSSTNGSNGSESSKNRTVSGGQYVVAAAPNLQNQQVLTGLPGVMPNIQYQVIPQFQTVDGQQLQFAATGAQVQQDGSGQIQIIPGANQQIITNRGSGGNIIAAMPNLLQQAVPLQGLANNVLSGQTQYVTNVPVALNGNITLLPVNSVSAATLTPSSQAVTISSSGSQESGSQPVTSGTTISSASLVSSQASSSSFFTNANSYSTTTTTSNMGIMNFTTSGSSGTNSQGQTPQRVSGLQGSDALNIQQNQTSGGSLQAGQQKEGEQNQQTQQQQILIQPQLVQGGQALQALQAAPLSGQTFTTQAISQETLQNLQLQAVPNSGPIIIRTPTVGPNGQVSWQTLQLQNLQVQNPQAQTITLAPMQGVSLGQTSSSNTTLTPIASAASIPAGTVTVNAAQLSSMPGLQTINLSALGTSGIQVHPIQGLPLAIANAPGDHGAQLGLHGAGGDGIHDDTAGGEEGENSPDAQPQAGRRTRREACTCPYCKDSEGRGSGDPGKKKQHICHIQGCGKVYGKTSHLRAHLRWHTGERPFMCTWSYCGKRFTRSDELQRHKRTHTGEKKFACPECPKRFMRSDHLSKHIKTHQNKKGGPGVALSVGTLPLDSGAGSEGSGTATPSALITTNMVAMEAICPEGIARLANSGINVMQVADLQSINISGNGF

For `CCOP(OCC)OCC`, the molecule was classed as inactive in [1], in assay [2], in [3], in [4], in assay [5] and in assay [6]. Further, the molecule was called inactive in assay [7], in assay [8] and in assay [9].
For the molecule `C=C(C)C#N`, the call in [1], in assay [2], in assay [3], in assay [4], in assay [5] and in [6] was inactive. For the same molecule, the molecule was classed as inactive in assay [7], in assay [8] and in assay [9].
Turning to `COP(=S)(OC)Oc1cc(Cl)c(Cl)cc1Cl`, the molecule was called inactive in [1], in assay [4], in [5], in assay [6], in assay [7] and in assay [8]. Further, the result in [9] was inactive. Moreover, the concentration at half-maximal activity (AC50) was 26.7 µM (active) in assay [2] and 26.6 µM (active) in assay [10].
`CCc1ccccc1C`: the call in [1], in assay [2], in assay [10], in [3], in [5] and in assay [6] was inactive. In addition, the outcome in assay [7], in assay [8] and in assay [9] was inactive.
Take `Nc1ccc(-c2ccc(N)c(Cl)c2)cc1Cl`: the outcome in [1], in [4], in assay [5], in assay [6], in [7] and in assay [8] was inactive. For the same molecule, the AC50 in assay [2] is 27.4 µM (active); in assay [3] it was 24.3 µM (active); in assay [9], 4.63 µM (active).
Regarding `CCCCOCCOC(C)=O`, the outcome in [1], in assay [2], in [10], in [3], in assay [5] and in [6] was inactive. The molecule was called inactive in assay [7], in assay [8] and in assay [9].
Regarding `CC(=O)C=C(C)C`, the molecule was called inactive in [1], in assay [2], in assay [3], in assay [5], in [6] and in assay [7]. The outcome in [8] and in [9] was inactive.
For `[O-][Cl+2]([O-])O`, the call in assay [1], in assay [5], in assay [6], in assay [7], in [8] and in assay [9] was inactive. The half-maximal activity concentration (AC50) in assay [2] was 69 µM (active).
Consider `CC(C)(C)CC(C)(C)c1ccc(O)cc1`, for which the molecule was classed as inactive in [1], in assay [3], in [4], in assay [5], in assay [6] and in assay [7]. In addition, the result in assay [8] and in assay [9] was inactive. Besides, the half-maximal activity concentration (AC50) in [2] is 3.34 µM (active) [middle of 4 runs]; in assay [6], 14.1 µM (active); in assay [9] it was 18.2 µM (active).
Regarding `O=C(Cc1ccccc1)c1ccccc1`, the outcome in assay [1], in [3], in assay [4], in [5], in assay [6] and in assay [7] was inactive. Also, the outcome in assay [8] and in [9] was inactive. For the same molecule, in assay [2], the AC50 was 27.2 µM (active).
Take `COP(=S)(OC)Oc1ccc(S(=O)(=O)N(C)C)cc1`: the call in assay [1], in assay [3], in [5], in [6], in assay [7] and in [8] was inactive. For the same molecule, the call in [9] was inactive. In addition, in assay [2], the concentration at half-maximal activity (AC50) was 26.8 µM (active).
Consider `C[C@]12CCC(=O)C[C@@H]1CC[C@@H]1[C@@H]2CC[C@]2(C)[C@@H](O)CC[C@@H]12`, for which the result in assay [1], in [3], in assay [4], in assay [5], in assay [6] and in assay [7] was inactive. In addition, the molecule was classed as inactive in assay [8] and in assay [9]. The AC50 was 23.4 µM (active) and 23.5 µM (active) and 9.49 µM (active) in assay [2]; 42.3 µM (active) in assay [3]; 26 µM (active) and 23 µM (active) in [6]; 24.6 µM (active) and 23.6 µM (active) in [9].
Turning to `C=CC#N`, the molecule was classed as inactive in assay [1], in [2], in [3], in assay [4], in assay [5] and in [6]. The outcome in [7], in [8] and in assay [9] was inactive.
Consider `Cl/C=C/Cl`, for which the outcome in [1], in assay [2], in [3], in [4], in assay [5] and in [6] was inactive. Moreover, the molecule was classed as inactive in [7], in assay [8] and in [9].
